Bioassay records (PubChem)
Lassa entry inh: Lassa virus entry inhibition; Lassa virus pseudotype entry inhibition, cell reporter; Potency, µM (doses to about 37.9 µM), without a hit: at the top dose activity change, negative = inhibition, most hits filed as inhibitors; hit rate 1.2% among 300,000; calls by dose curve; tested in HEK293 cells; further: potency means the concentration at half of the fitted maximal effect; on the % scale 0 is the no-effect control and ±100 the full control effect; nearly all actives have a fitted effect of over 50% in size
VACV mCherry inh: vaccinia inhibition (mCherry reporter); AID 720579; hit rate 0.63% among 310,000; Potency, µM (series often up to 36.5 µM), for inactives: at the highest dose activity change, negative = inhibition, hits mostly inhibitors; Vaccinia virus mCherry reporter infection, fluorescence; calls by dose curve; tested in A549 cells; further: potency means the concentration at half of the fitted maximal effect; on the % scale 0 is the no-effect control and ±100 the full control effect; nearly all actives have a fitted effect of over 35% in size
Cycloheximide cs: affects cycloheximide protein synthesis inhibition readout, counter-screen. cell reporter, cycloheximide protein synthesis inhibition counterscreen. max response, %. hit rate 12% among 300,000. AID 2314; in the data active means max response mostly above about 13%, no sharp cut-off; inactive means mostly below about 14%; further: read at 38.3 µM for the half of the compounds with a filed dose; 0% is about no effect
MARV entry inh: blocks Marburg virus binding to or entry into cells. Marburg virus pseudotyped entry inhibition, cell reporter. Potency, µM (highest dose often 37.8 µM), for inactives: at the highest dose activity change, negative = inhibition, actives largely listed as inhibitors. hit rate 1.8% among 300,000. AID 540276; calls by dose curve; tested in HEK293 cells; further: potency means the concentration at half of the fitted maximal effect; on the % scale 0 is the no-effect control and ±100 the full control effect
Vaccinia Venus: vaccinia inhibition (Venus reporter); hit rate 0.46% among 330,000; AID 720580; Potency, µM (titrated, usually from 36.5 µM), without a hit: at the highest dose activity change, negative = inhibition, hits mostly inhibitors; Vaccinia virus Venus reporter expression, fluorescence; calls by dose curve; tested in A549 cells; further: potency means the concentration at half of the fitted maximal effect; on the % scale 0 is the no-effect control and ±100 the full control effect; nearly all actives have a fitted effect of over 30% in size
Shiga toxin inh: inhibitors of Shiga toxin in Vero cells; Vero cells, Shiga toxin protein synthesis inhibition reporter; inhibition, % at 38.7 µM; hit rate 9.2% among 290,000; AID 2315; in the data active means inhibition mostly above about 28%, no sharp cut-off; inactive means mostly below about 43%; further: 0% is about no effect
The depositor's hits bear a star; i = inactive; ? = inconclusive; · = no result given; + = active, no number; [ ] = another dose, or the depositor's remark. This excerpt belongs to a sample that is enriched for hits.

SMILES	Lassa entry inh	VACV mCherry inh	Cycloheximide cs	MARV entry inh	Vaccinia Venus	Shiga toxin inh
Cc1nc(C(=O)N(Cc2cc3ccc(F)cc3nc2N2CCC(O)CC2)CC2CCCO2)cs1 (centres undefined)	·	-12%	·	·	-6%	·
CCOCCCNC(=O)C1CCN(C(=O)c2cc3sccc3n2C)CC1	·	-3%	·	0%[46.1 µM]	-15%	·
O=C(N/N=C/c1c[nH]c2ccccc12)c1ccc(Cl)cc1	8%	-21%	34*	?	-20%	72*
CCOc1ccc(S(=O)(=O)n2nc(C)c(S(=O)(=O)N3CCOCC3)c2C)cc1	·	·	1	·	·	-11
Cc1c(Cl)cccc1NC(=O)C1CCN(c2nc3ccccc3[nH]2)CC1	15%[46.1 µM]	-8%	·	·	-6%	·
COc1ccccc1-c1ccc(SCC(=O)Nc2cc(C)on2)nn1	-13%	i	25	-1%[46.1 µM]	-16%	18
COc1cccc2cc(CC(=O)c3ccc(C)c(C)c3)c(=O)oc12	·	·	11	·	·	-7
CCOc1ccc2c(c1)c(=O)c(S(=O)(=O)c1ccc(C)cc1)cn2Cc1ccccc1Cl	-23%[46.1 µM]	8%	·	?	9%	·
OC(c1ccccc1)c1nc(-c2cncnc2)cs1 (centres undefined)	·	6%	·	·	-7%	·
COc1cc(CNC(=O)c2cnn(-c3ncc4c(n3)-c3ccccc3CC4)c2C)cc(OC)c1OC	·	?	·	·	-28%	·
CN(C)/C=N/c1sc2c(c1C(N)=O)CCCC2	15%	-9%	17	4%	-18%	4
Oc1ccc2ccccc2c1N=Nc1ccccc1F	·	·	4	·	·	21
COc1ccc(CN2CCCC(n3cc(C(=O)N4CCCCC4)nn3)C2)c(OC)c1C (centres undefined)	·	-7%	·	·	7%	·
COC(=O)N/N=C/c1ccccc1	6%[46.1 µM]	-4%	17*	13%[46.1 µM]	-7%	30
Cc1onc(C(=O)Nc2sc3c(c2C#N)CCCC3)c1[N+](=O)[O-]	·	-2%	33*	·	-20%	82*
CCCOc1ccc(C(=O)NCC(c2ccco2)N(C)C)cc1 (centres undefined)	13%	i	16*	?	-9%	21
Cc1noc(C(=O)Nc2ccc(F)cc2F)c1Cl	17%[46.1 µM]	i	31*	13%[46.1 µM]	-15%	44
COc1cc(O)c2c(=O)c(O)c(-c3ccc(O)c(O)c3)oc2c1	·	-9%	-4	·	-1%	-4
Cc1cccc(NC(=O)CSc2nc3ccccc3nc2N2CC(C)OC(C)C2)c1 (centres undefined)	·	-7%	11*	·	-12%	11
CC(C)CCNC(=O)c1ccc(-c2ccccc2)cc1	·	·	36*	·	·	84*
CN(C)c1ccc(CNC(=O)CN2C(=O)CSc3ccc(S(=O)(=O)N4CCCC4)cc32)cc1	-2%[46.1 µM]	3%	·	·	-5%	·
COc1cccc(C2(O)CCN(CC(=O)NCC3CC3)CC2)c1	-15%	i	7	0%	0%	-4
CCOc1ccc(CNC(=O)C2CCN(c3nc4ccccc4nc3C(F)(F)F)CC2)cc1OC	5%[46.1 µM]	-3%	·	·	-10%	·
Cn1cc(-c2nnc(-c3ccccc3)o2)c2ccccc21	?	·	59*	-5%	·	146*
COc1ccc(C(=O)CSc2nc3cc(C(=O)NC4CCCC4)ccc3c(=O)n2CC2CCCO2)cc1 (centres undefined)	6%[46.1 µM]	-30%	·	·	-28%	·
SMILES	Lassa entry inh	VACV mCherry inh	Cycloheximide cs	MARV entry inh	Vaccinia Venus	Shiga toxin inh
O=C(c1cccc(Cl)c1)N1CCC(=O)N([C@H](COCc2ccccc2)Cc2ccccc2)CC1	·	1%	·	·	-6%	·
NC(=S)n1[nH]c(-c2ccc([N+](=O)[O-])cc2)c(N=Nc2cccc(Cl)c2)c1=O	?	-29%	11	?	-25%	-6
O=C(Cn1c(=O)nc(-c2ccccc2)c2ccccc21)NCc1ccccc1Cl	?	i	·	·	-17%	·
C/C(=N\NC(=O)CSc1nc(C)cc(C)n1)c1cccc([N+](=O)[O-])c1	9%	-11%	-4	-21%[46.1 µM]	1%	-6
O=C(Nc1cccc2ccccc12)c1cnccn1	26%	-13%	31*	?	-16%	62*
CC(CCCC(C)(C)O)NC(=O)c1ccc2oc(CCc3ccccc3)nc2c1 (centres undefined)	·	·	14*	·	·	9
COc1ccc(CC(=O)NCc2ccc3c(c2)CCN3C(C)=O)cc1	16%[46.1 µM]	-14%	·	·	-10%	·
Cc1ccc(C(c2nnnn2Cc2ccccc2)N2CCN(Cc3ccncc3)CC2)cc1 (centres undefined)	·	-8%	·	·	-13%	·
Cc1ccc(-c2noc(C3CCCN(C(=O)c4c(F)cccc4F)C3)n2)cc1 (centres undefined)	25%[14.3 µM]	-14%	29	-5%	-14%	69
Cc1cccc(NC(=S)/N=C(\N)Nc2nc(C)c3ccccc3n2)c1	?	?	30*	?	-20%	50
COc1ccc(CNC(=O)CCNC(=O)C2CCN(S(=O)(=O)c3ccc(OC)cc3)CC2)cc1	·	-16%	·	·	-21%	·
Cc1ccnc(NC(=O)c2ccc(Cl)s2)c1	·	·	53*	·	·	70*
Cc1ccc(C(=O)c2cc(C)sc2NC(=O)CN2CCN(C(=O)c3ccco3)CC2)cc1	?	11µM*	-4	?	?	-12
CC(C)Oc1ccc(C(=O)NCc2ccco2)cc1	-3%	i	29*	?	-17%	38*
O=C(N/N=C/c1ccc[nH]1)c1cccc([N+](=O)[O-])c1	?	-14%	8	4%	-15%	11
O=C(NCCc1ccccc1)c1cccnc1	?	-4%	37*	15%[46.1 µM]	-1%	63*
COc1cc(-c2c(-c3ccc4c(c3)OCO4)noc2-c2ccsc2)ccc1F	·	-15%	15*	·	-6%	18
Cc1ccccc1NC(=O)CSC1=Nc2ccccc2C2=NC(CCC(=O)NCc3ccccc3)C(=O)N12 (centres undefined)	-4%[46.1 µM]	-6%	·	-18%[46.1 µM]	0%	·
CC1(C)Nc2cccc3c(N=Nc4ccc(N=Nc5ccccc5)c5ccccc45)ccc(c23)N1	·	-12%	·	·	-16%	·
O=C(N/N=C/c1ccccc1)c1ccc(-c2ccccc2)cc1	·	·	7	·	·	·
O=C(NCCc1ccccc1)/C(=N\O)c1ccccc1	?	-12%	45*	?	-9%	52*
CCCCCc1cc(=O)oc2c(C(CCN3CCCC3)c3ccc(N(C)C)cc3)c(OC)cc(OC)c12 (centres undefined)	·	?	-5	·	?	-8
CC(C)(C)c1ccc(C(=O)NCC(=O)OCC(=O)Nc2ccc3c(c2)OCCO3)cc1	14%	·	12*	7%	·	16
COc1cccc(Nc2nc(CC(C)=O)ns2)c1	-10%	·	19*	6%	·	60*
O=C(Nc1ccc(C(=O)NCc2ccccc2)cc1)C1=CSCCO1	·	·	28*	·	·	38*
O=[N+]([O-])c1ccc(NC(=S)NCCc2ccccc2)cc1	?	-24%	28*	?	?	64*
COc1cc(/C=N/NS(=O)(=O)c2ccc(C)cc2)ccc1OCc1ccc(C(=O)O)cc1	6.3µM*	i	42*	?	-15%	146*
COCCOC(=O)C1=C(C)NC(=O)NC1c1cn(-c2ccccc2)nc1-c1ccccc1 (centres undefined)	-26%[46.1 µM]	4%	·	?	3%	·
